# IDE exosite FP: exo-site inhibitors of human IDE, primary screen, biochemical, fluorescence anisotropy, probe displacement | purified IDE, FL-6b probe fluorescence polarization; stronger effect = lower value | actives 6.3% (n = 17,000) | AID 1259349, 2017 | z-score at 20 µM | Insulin-degrading enzyme (Homo sapiens), P14735;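 active means z-score of -3 or lower, meaning strong loss of probe binding signal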;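 further: His-tagged human IDE residues 42-1019 made in E. coli with 30 nM FL-6b probe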
# * = called active by the depositor. This is one part of a sample in which hits are shown more often than they occur.
SMILES,IDE exosite FP
Cc1ccc(S(=O)(=O)N(C)C[C@@H]2Oc3cc(C#CC4CCCC4)ccc3S(=O)(=O)N([C@H](C)CO)C[C@@H]2C)cc1,-0.017
COc1ccc(NC(=O)N2C[C@@H]3[C@H](c4ccccc42)[C@H](CO)N3Cc2ccccn2)cc1,0.22
CCCC#Cc1ccc([C@H]2[C@H]3CN(C(=O)c4ccccn4)CC(=O)N3[C@H]2CO)cc1,2.6
COc1ccc2c3c(n(C)c2c1)[C@H](CO)N(CC1CC1)CC31CN(C(=O)c2ccc3c(c2)OCO3)C1,0.53
O=C(Cc1ccncc1)N1CC(=O)N2[C@H](C1)[C@H](c1ccc(C3=CCCC3)cc1)[C@@H]2CO,2.7
COc1cccc(-c2ccc([C@@H]3[C@H]4CNCC(=O)N4[C@H]3CO)cc2)c1,-2.3
Cc1noc(C)c1S(=O)(=O)N(C)C[C@H]1OCCCC[C@H](C)Oc2ccc(NC(=O)CCC(F)(F)F)cc2C(=O)N([C@H](C)CO)C[C@@H]1C,2.2
C/C=C/c1ccc([C@H]2[C@H](CO)N(C(C)=O)[C@H]2CN(C)C(=O)c2ccccn2)cc1,4.2
COCC(=O)N1CC(=O)N2[C@H](C1)[C@@H](c1ccc(C#Cc3cccnc3)cc1)[C@@H]2CO,-0.066
Cc1noc(C)c1NC(=O)N1C[C@@H](O)COC[C@@H]2O[C@@H](CC(=O)N[C@@H]3CCN(Cc4ccccc4)C3)CC[C@H]21,-0.37
Cc1ccccc1-c1ccc([C@@H]2[C@H]3CN(C(=O)Cc4ccccn4)CC(=O)N3[C@H]2CO)cc1,-18*
Cc1ccccc1-c1ccc([C@H]2[C@@H](CO)N3C(=O)CN(C(=O)c4ccccn4)C[C@@H]23)cc1,-12*
CCC(=O)N1CC(=O)N2[C@@H](CO)[C@H](c3ccc(-c4cccnc4)cc3)[C@@H]2C1,1.4
CCC(=O)N1CC(=O)N2[C@H](C1)[C@@H](c1ccc(-c3ccccc3F)cc1)[C@@H]2CO,-8*
O=C(NCc1cc(F)cc(F)c1)[C@@H]1[C@@H](CO)[C@@H]2Cn3c(cccc3=O)[C@H]1N2C(=O)c1cnccn1,-0.64
O=C(CN1CCOCC1)N1CCCCN2[C@@H](CO)[C@@H](c3ccc(-c4ccccc4F)cc3)[C@@H]2C1,-5.1*
COCC(=O)N1CCCCN2[C@H](CO)[C@H](c3ccc(C#Cc4ccccc4)cc3)[C@H]2C1,-6.3*
O=C(C[C@@H]1CC[C@H]2[C@@H](COC[C@@H](O)CN2Cc2nccs2)O1)NCc1ccccc1Cl,-0.57
O=C(C[C@@H]1CC[C@H]2[C@@H](COC[C@@H](O)CN2C(=O)c2cccnc2)O1)NCC1CC1,0.65
COc1ccc(-c2ccc([C@H]3[C@H]4CN(C(=O)C5CC5)CC(=O)N4[C@H]3CO)cc2)cc1,-0.25
O=C(C1CCOCC1)N1CC(=O)N2[C@@H](CO)[C@H](c3ccc(Br)cc3)[C@@H]2C1,4.2
O=C1CN(Cc2ccc(F)cc2)C[C@H]2[C@@H](c3ccc(-c4ccccc4F)cc3)[C@@H](CO)N12,3.1
C/C=C/c1ccc(C2[C@H]3CNC[C@@H]2N3Cc2ccccc2C(F)(F)F)cc1 (some centres not stated),0.72
O=C(C1CCOCC1)N1C[C@@H]2N[C@H](C1)C2c1ccc(-c2ccncc2)cc1 (some centres not stated),2.1
Cc1ccc(-c2ccc([C@@H]3[C@@H](CO)N4CCCCN(C(=O)c5ccc(F)cc5)C[C@@H]34)cc2)cc1,1.8
SMILES,IDE exosite FP
O=C1Nc2ccccc2OCc2cn(nn2)CC[C@H]1Cc1ccc(-c2ccccc2)cc1,-0.78
O=C(c1cccnc1)N1CC(=O)N2[C@H](C1)[C@@H](c1ccc(/C=C/c3ccccc3)cc1)[C@@H]2CO,-7.7*
COc1ccc2c3c(n(C)c2c1)[C@H](CO)N(C)CC31CN(C(=O)Nc2c(C)noc2C)C1,0.53
O=C(c1cnccn1)N1CC(=O)N2[C@@H](CO)[C@@H](c3ccc(C#CC4CCCCC4)cc3)[C@@H]2C1,-0.13
CCCC#Cc1ccc([C@@H]2[C@@H](CO)N3CCCCN(C(=O)NC4CCCC4)C[C@@H]23)cc1,1.3
COc1ccc(C#Cc2ccc([C@@H]3[C@@H](CO)N4CCCCN(C(=O)Nc5ccccc5F)C[C@H]34)cc2)cc1,1.8
O=S(=O)(Cc1ccccc1)N1[C@@H]2CNC[C@H]1C2c1ccc(-c2ccccc2)cc1 (some centres not stated),-0.66
COCC(=O)N1CCCCN2[C@@H](CO)[C@@H](c3ccc(C#Cc4ccccc4)cc3)[C@@H]2C1,-8.5*
C[C@@H]1CN([C@@H](C)CO)C(=O)c2cc(NC(=O)C3CCCCC3)ccc2O[C@@H]1CN(C)Cc1ccc2c(c1)OCO2,0.97
Cc1cccc(-c2ccc([C@H]3[C@H]4CN(C(=O)c5ccccc5)CC(=O)N4[C@H]3CO)cc2)c1,-0.72
COc1ccccc1-c1ccc([C@@H]2[C@@H](C#N)N(C(=O)C3CC3)[C@@H]2CO)cc1,-17*
O=C(CC1CC1)N1CC(=O)N2[C@H](C1)[C@H](c1ccc(-c3ccccc3)cc1)[C@@H]2CO,-5.1*
CCCC#Cc1ccc([C@H]2[C@@H](CO)N3CCCCN(S(C)(=O)=O)C[C@H]23)cc1,0.74
O=C(Cc1ccccn1)N1CC(=O)N2[C@H](CO)[C@@H](c3ccc(C#CC4CC4)cc3)[C@H]2C1,3.5
O=C(c1ccncc1)N1CC(=O)N2[C@@H](CO)[C@@H](c3ccc(-c4cccnc4)cc3)[C@@H]2C1,1.8
COc1ccccc1NC(=O)N1CC(=O)N2[C@H](CO)[C@@H](c3ccc(-c4ccc(C)cc4)cc3)[C@@H]2C1,1.4
O=C(Nc1cccc(F)c1)N1CCCCN2[C@H](CO)[C@H](c3ccc(C#Cc4ccccc4)cc3)[C@H]2C1,-1
N#C[C@@H]1[C@H](c2ccc(C#Cc3ccccc3F)cc2)[C@H](CO)N1C(=O)C1CC1,-2.4
CN(C)C(=O)c1cccc(-c2ccc3c(c2)[C@H]2[C@H](CCN2Cc2nccs2)[C@H](CO)N3)c1,-0.13
C/C=C/c1ccc([C@@H]2[C@@H](C#N)N(C(=O)NC3CCCC3)[C@@H]2CO)cc1,2.8
COc1cccc(C#Cc2ccc([C@@H]3[C@@H](CO)N4C(=O)CN(C(=O)c5ccncc5)C[C@H]34)cc2)c1,-1.5
COCC(=O)N1CCCCN2[C@H](CO)[C@@H](c3ccc(C#Cc4ccccc4)cc3)[C@@H]2C1,-8.5*
COc1cccc(-c2ccc([C@H]3[C@@H](CO)N4C(=O)CN(C(=O)C5CCC5)C[C@@H]34)cc2)c1,-7*
CCCC(=O)N1CCC2(CC1)CN[C@@H](CO)c1[nH]c3cc(OC)ccc3c12,0.32
C[C@H](CO)N1C[C@H](C)[C@@H](CN(C)C(=O)CCCN(C)C)OCCCC[C@H](C)Oc2ccc(NC(=O)Nc3ccc4c(c3)OCO4)cc2C1=O,1.1
N#C[C@@H]1[C@H](c2ccc(C#Cc3ccccc3F)cc2)[C@@H](CO)N1C(=O)C1CC1,0.082
O=C1N[C@@H](c2ccccc2)COCc2cn(nn2)CC[C@H]1Cc1cccc(Cl)c1,-0.097
COc1cccc(-c2ccc([C@H]3[C@@H](CO)N4CCCCN(S(=O)(=O)c5cccs5)C[C@@H]34)cc2)c1,2
O=C(NC1CCCCC1)N1CC(=O)N2[C@@H](CO)[C@H](c3ccc(-c4ccccc4)cc3)[C@@H]2C1,-0.88

# Assay outcomes as filed in PubChem BioAssay.
